Tested on: T1, TIE2
T1 construct: gene TEK
Details: concentration: 1 μM, replicates: in singlicate; n = 1
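Also: KINOMEscan kinase panel screen.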

Compared with `O=C(Nc1n[nH]c2nc(-c3nccs3)c(Br)cc12)C1CCCC1` [SB-742609], `O=C(Nc1n[nH]c2nc(-c3nccs3)c(Br)cc12)C1CC1` [SB-742251] is higher in “%Inh” value: 0% for the first, 8% for the second.

Compared with `CC1=C(C(=O)Nc2cc3cn[nH]c3cc2F)C(c2ccc(C(F)(F)F)cc2)CC(=O)N1` (stereo not shown) [GSK429286], `O=C(Nc1n[nH]c2cc(-c3cccc(F)c3F)ccc12)C1CC1` [SB-733894] is higher in “%Inh” value: 0% for the first, 17% for the second.

`CSc1nn2c(=O)cc(N3CCOCC3)nc2n1Cc1cccc(C(F)(F)F)c1C` [GSK2363608] and `O=c1cc(N2CCOCC2)nc2n(Cc3cccc(Cl)c3Cl)ccn12` [GSK2286295] are the same in “%Inh” value: 0% for the first, 0% for the second.

First: Cl.O=C(Nc1cccc(-c2nn3ncccc3c2-c2ccnc(Nc3cccnc3)n2)c1)c1c(F)cccc1F [GSK312879]
Second: O=C(Nc1ccccc1)Nc1cccc(Oc2ccc3nccn3n2)c1
The “%Inh” value of the first is lower: 1% for the first, 92.4% for the second.

`Cc1ccc(NC(=O)Nc2cccc(Cl)c2)cc1-c1ccc(C(=O)Nc2ccncc2)cc1` [GSK1398468] and `CC(=O)Nc1nc2cnc(Nc3cc(NC(=O)c4cccc(CCC#N)c4)ccc3C)nc2s1` are the same in “%Inh” value: 0% for the first, 0% for the second.

`COc1cccc(NC(=O)NC2CCN(c3ccnc(Nc4ccc(F)cc4)n3)C2)c1` (stereo not shown) [GSK1379721] and `CCCc1ccc(S(=O)(=O)NC2CCN(c3ccnc(Nc4ccc(F)cc4)n3)C2)cc1` (stereo not shown) [GSK1379715] are the same in “%Inh” value: 0% for the first, 0% for the second.

`CS(=O)(=O)c1ccc(-c2nc3n(c2-c2ccncc2)CCC3)cc1` [SKF-105942] and `O=S(=O)(c1ccc(-c2ccnc3[nH]ccc23)cc1)N1CCCC1` [GSK846226] are the same in “%Inh” value: 0% for the first, 0% for the second.

`Cc1ccc(NC(=O)Nc2cc(C(C)(C)C)nn2-c2ccccc2)cc1` [GSK1014915] and `Cn1ccc2ncnc(Oc3ccc(NC(=O)Nc4ccccc4)cc3)c21` are the same in “%Inh” value: 0% for the first, 0% for the second.

Going from `CN(C)CCN(C)C(=O)c1cc(-c2ccncc2)c(-c2ccc(Cl)c(O)c2)o1.Cl.Cl` [SB-710397] to `CN1C(=O)C(Nc2ccc(Cl)c(C(=O)O)c2)=C(c2ccc(Cl)cc2)C1=O` [SB-404290], the “%Inh” value rises from 0% to 14%.

First: O=C(O)COc1ncnc2cc(-c3ccc4[nH]ncc4c3)sc12
Second: Cn1ccc2ncnc(Oc3cccc(C(=O)Nc4ccccc4)c3)c21
The “%Inh” value of the first is higher: 21% for the first, 0% for the second.

First: Cc1cccc(-c2nc(C)cc(Nc3ccncc3)n2)n1 [GSK257997]
Second: COc1cccc(-c2cc(-c3c[nH]nc3-c3ccccn3)ccn2)c1 [GW680338]
The “%Inh” value of the first is higher: 8% for the first, 0% for the second.

`Nc1nc(-c2nccs2)c(-c2ccnc3ccccc23)s1` [GW693542] and `Nc1ncnc2[nH]c(-c3ccccc3)nc12` [AH5015] are the same in “%Inh” value: 0% for the first, 0% for the second.

Going from `CC(C)(C)c1ccc(C(=O)Nc2cn3cc(-c4cccnc4)ccc3n2)cc1` to `Cc1cccc(-c2nc(-c3ccc(S(C)(=O)=O)cc3)sc2-c2ccnc(NCCc3ccccc3)c2)c1`, the “%Inh” value falls from 27% to 19%.

First: Cl.c1ccc(-c2n[nH]cc2-c2ccnc(-c3ccc(CN4CCOCC4)cc3)c2)nc1 [GW776245]
Second: Fc1cc(Cl)ccc1Nc1ccnc2cc(-c3ccc(CN4CCCCC4)o3)ccc12 [GW560116]
The “%Inh” value of the first is higher: 24% for the first, 0% for the second.

`COc1cc2ncn(-c3cc(OCC4CCCO4)c(C(N)=O)s3)c2cc1OC` (stereo not shown) [GSK204607] and `COc1ccc(CNC(=O)NC2CCN(c3ccnc(Nc4cc(OC)c(OC)c(OC)c4)n3)C2)cc1` (stereo not shown) [GSK1379748] are the same in “%Inh” value: 0% for the first, 0% for the second.

First: COc1ccc(C2=C(Nc3cccc(C(=O)O)c3)C(=O)NC2=O)cc1 [SB-390765]
Second: Cn1cncc1-c1ccc2ncnc(Nc3ccc(OCc4ccccc4)cc3)c2c1 [GW320571]
The “%Inh” value of the first is higher: 21% for the first, 0% for the second.

`Fc1cc(Cl)ccc1Nc1ccnc2cc(I)ccc12` [GW551191] and `COc1cc2ncnc(Nc3ccc4nc(-c5ccccc5)[nH]c4c3)c2cc1OC.Cl` [GW282450] are the same in “%Inh” value: 0% for the first, 0% for the second.

Reference: article PMC5540273 (PLoS ONE, 2017)
